Assay results from PubChem BioAssay (NCI).
About 79,000 compounds went through this panel and 15% of them were active in at least one assay; those are over-represented in the sample as a whole. Active and inactive are the calls of the source. Rule as the data show it: active = growth inhibition above about 70%; inactive = the rest.

Columns and labels:
[1] = NCI Yeast Anticancer Drug Screen. Data for the rad52 strain (AID 147);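 also: 0% = growth of vehicle-treated control cultures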; details: S. cerevisiae rad52 mutant growth inhibition, stronger effect = higher value
In short: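 Inhibition of yeast growth, referenced to vehicle controls, was the measured output for a strain with defective DNA damage repair.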

[2] = NCI Yeast Anticancer Drug Screen. Data for the wt1 strain (AID 149);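 also: 0% = growth of vehicle-treated wt1 cultures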; details: S. cerevisiae wt1 strain (SPY 50644) growth inhibition, stronger effect = higher value
In short: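 wt1 yeast, compound-treated; % growth inhibition vs vehicle control.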

[3] = NCI Yeast Anticancer Drug Screen. Data for the rad50EPP+ strain (AID 151);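 also: 0% = growth of vehicle-treated control cultures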; details: S. cerevisiae rad50 mutant strain, stronger effect = higher value
In short: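 Genetically defined yeast (rad50EPP+, DNA damage repair alteration) is grown with compound, and inhibition of growth is expressed relative to vehicle-treated controls.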

[4] = NCI Yeast Anticancer Drug Screen. Data for the mgt1 strain (AID 153); details: S. cerevisiae mgt1 mutant growth inhibition, stronger effect = higher value
In short: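 In the mgt1 strain, test compounds were added and growth inhibition was determined relative to vehicle-treated controls.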

[5] = NCI Yeast Anticancer Drug Screen. Data for the rad50 strain (AID 155);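 also: 0% = growth of vehicle-only cultures of the same strain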; details: S. cerevisiae rad50 strain growth inhibition, stronger effect = higher value
In short: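 Genetically altered yeast (DNA repair pathway); compound treatment; growth inhibition vs vehicle ctrl.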

[6] = NCI Yeast Anticancer Drug Screen. Data for the mec2-1 strain (AID 157); details: S. cerevisiae mec2-1 strain, stronger effect = higher value
In short: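 Each compound was tested on mec2-1 yeast, a strain altered in DNA damage repair or cell cycle control. Growth inhibition is reported relative to vehicle.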

[7] = NCI Yeast Anticancer Drug Screen. Data for the rad14 strain (AID 159);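 also: 0% = growth of vehicle-treated control cultures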; details: S. cerevisiae rad14 strain growth inhibition, stronger effect = higher value
In short: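 Test compounds were applied to a repair-deficient yeast strain. Its growth was then compared with that of cultures given vehicle alone, and inhibition was expressed relative to those controls.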

[8] = NCI Yeast Anticancer Drug Screen. Data for the sgs1 mgt1 strain (AID 161);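 also: 0% = growth of cultures given vehicle only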; details: S. cerevisiae sgs1 mgt1 strain, stronger effect = higher value
In short: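 Inhibition of yeast growth, normalised to vehicle-treated controls, is reported for a strain bearing genetic alterations in DNA damage repair.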

[9] = NCI Yeast Anticancer Drug Screen. Data for the CLN2oe strain (AID 163);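 also: 0% = growth of vehicle-only control cultures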; details: S. cerevisiae CLN2oe strain, stronger effect = higher value
In short: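 First, the altered yeast strain was treated with each compound; second, its growth was measured; finally, inhibition was derived by comparison with vehicle controls.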

[10] = NCI Yeast Anticancer Drug Screen. Data for the cln2 rad14 strain (AID 165);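 also: 0% = growth equal to vehicle treated cultures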; details: S. cerevisiae cln2 rad14 strain, stronger effect = higher value
In short: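 Test compounds were added to cln2 rad14 yeast cultures; inhibition of growth was then determined by comparison with vehicle treatment.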

[11] = NCI Yeast Anticancer Drug Screen. Data for the bub3 strain (AID 167); details: S. cerevisiae bub3 mutant strain, stronger effect = higher value
In short: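 Yeast carrying a defined mutation is treated with each compound, and growth is compared with that of vehicle-exposed cells to give inhibition.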

[12] = NCI Yeast Anticancer Drug Screen. Data for the wt2 strain (AID 169);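 also: 0% = growth of vehicle-treated yeast cultures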; details: S. cerevisiae wt2 strain growth inhibition, stronger effect = higher value
In short: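 The panel's yeast strains carry defined changes in DNA repair or cell cycle genes. Each strain is grown with compound, and growth loss is scored relative to vehicle.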

[13] = NCI Yeast Anticancer Drug Screen. Data for the mlh1 strain (AID 171);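 also: 0% = growth of vehicle-treated control cultures of the same strain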; details: S. cerevisiae mlh1 strain growth inhibition, stronger effect = higher value
In short: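 Inhibition values reflect reduced yeast growth in the presence of compound, referenced to vehicle controls, using a strain chosen for its alteration in DNA repair or cell cycle control.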

[14] = NCI Yeast Anticancer Drug Screen. Data for the sgs1 strain (AID 173);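 also: 0% = growth of vehicle-only control cultures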; details: S. cerevisiae sgs1 mutant, stronger effect = higher value
In short: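 Vehicle-treated cultures served as reference for growth inhibition of a yeast strain altered in DNA damage repair or cell cycle control after compound exposure.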

[15] = NCI Yeast Anticancer Drug Screen. Data for the mlh1 rad18 strain (AID 175); details: S. cerevisiae mlh1 rad18 strain growth inhibition, stronger effect = higher value
In short: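 Inhibition values reflect reduced growth of mutant yeast versus vehicle-treated controls following compound exposure; the mutations affect DNA damage repair.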

[16] = NCI Yeast Anticancer Drug Screen. Data for the rad18 strain (AID 177); details: S. cerevisiae rad18 mutant growth inhibition, stronger effect = higher value
In short: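 Steps: expose repair-mutant yeast to compound; measure growth; express as inhibition relative to vehicle control.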

[17] = at 5.0 µM (retest, dose inferred, filed as 0.5)
[18] = at 50.0 µM (retest, dose inferred, filed as 5.0)

Measured: growth inhibition

c1ccc2c(c1)Cn1c-2nc2ccccc21
active: [1]; at 33.0 µM 78% | [1]; at 100.0 µM 97% | [2]; at 100.0 µM 94% | [3]; at 100.0 µM 95% | [4]; at 33.0 µM 74% | [4]; at 100.0 µM 98% | [5]; at 33.0 µM 75% | [5]; [18] 74% | [5]; at 50.0 µM 84.3% | [5]; at 100.0 µM 96% | [6]; [17] 73% | [6]; [18] 85% | [6]; at 100.0 µM 98% | [7]; at 100.0 µM 97% | [8]; [18] 84% | [9]; at 100.0 µM 96% | [10]; [18] 87% | [11]; [18] 86% | [11]; at 100.0 µM 97% | [12]; at 100.0 µM 94% | [13]; at 100.0 µM 96% | [14]; at 100.0 µM 92% | [15]; [18] 78% | [15]; at 50.0 µM 83.4% | [16]; at 100.0 µM 95%
inactive: [1]; at 1.2 µM 1% | [1]; at 3.7 µM 1% | [1]; at 11.0 µM 8% | [2]; at 1.2 µM -27% | [2]; at 3.7 µM -21% | [2]; at 11.0 µM -28% | [2]; at 33.0 µM 5% | [3]; at 1.2 µM 2% | [3]; at 3.7 µM -4% | [3]; at 11.0 µM 8% | [3]; at 33.0 µM 62% | [4]; at 1.2 µM 15% | [4]; at 3.7 µM 3% | [4]; at 11.0 µM 30% | [5]; at 1.2 µM -9% | [5]; at 3.7 µM 1% | [5]; [17] 49% | [5]; at 11.0 µM 24% | [6]; at 1.2 µM 9% | [6]; at 3.7 µM 7% | [6]; at 11.0 µM 13% | [6]; at 33.0 µM 53% | [6]; at 50.0 µM 69.5% | [7]; at 1.2 µM -19% | [7]; at 3.7 µM -17% | [7]; at 11.0 µM -12% | [7]; at 33.0 µM 33% | [8]; [17] -27% | [9]; at 1.2 µM -18% | [9]; at 3.7 µM 0% | [9]; at 11.0 µM -23% | [9]; at 33.0 µM 18% | [10]; [17] 54% | [11]; at 1.2 µM -11% | [11]; at 3.7 µM -5% | [11]; [17] 27% | [11]; at 11.0 µM 3% | [11]; at 33.0 µM 68% | [12]; at 1.2 µM -24% | [12]; at 3.7 µM -5% | [12]; at 11.0 µM -4% | [12]; at 33.0 µM 34% | [13]; at 1.2 µM -31% | [13]; at 3.7 µM -8% | [13]; at 11.0 µM 2% | [13]; at 33.0 µM 36% | [14]; at 1.2 µM -7% | [14]; at 3.7 µM -21% | [14]; at 11.0 µM -21% | [14]; at 33.0 µM 31% | [15]; [17] 50% | [16]; at 1.2 µM -7% | [16]; at 3.7 µM -4% | [16]; at 11.0 µM -1% | [16]; at 33.0 µM 25%

O=c1[nH]c2ccccc2c2nc3ccccc3n12
active: [1]; at 33.0 µM 72% | [1]; at 100.0 µM 70% | [3]; at 33.0 µM 90% | [3]; at 100.0 µM 92% | [5]; at 11.0 µM 77% | [5]; at 33.0 µM 78% | [5]; [18] 94% | [5]; at 100.0 µM 88% | [6]; [18] 97% | [11]; [18] 74%
inactive: [1]; at 1.2 µM -43% | [1]; at 3.7 µM -34% | [1]; at 11.0 µM 8% | [2]; at 1.2 µM -39% | [2]; at 3.7 µM -44% | [2]; at 11.0 µM -8% | [2]; at 33.0 µM 3% | [2]; at 100.0 µM -17% | [3]; at 1.2 µM 10% | [3]; at 3.7 µM 16% | [3]; at 11.0 µM 48% | [4]; at 1.2 µM -34% | [4]; at 3.7 µM -14% | [4]; at 11.0 µM 26% | [4]; at 33.0 µM 40% | [4]; at 100.0 µM 8% | [5]; at 1.2 µM -17% | [5]; at 3.7 µM -6% | [5]; [17] 51% | [5]; at 50.0 µM 15.6% | [6]; at 1.2 µM -48% | [6]; at 3.7 µM -50% | [6]; [17] 62% | [6]; at 11.0 µM -41% | [6]; at 33.0 µM -42% | [6]; at 50.0 µM 12.7% | [6]; at 100.0 µM 12% | [7]; at 1.2 µM -39% | [7]; at 3.7 µM -43% | [7]; at 11.0 µM -50% | [7]; at 33.0 µM 7% | [7]; at 100.0 µM -8% | [8]; [17] -17% | [8]; [18] 22% | [9]; at 1.2 µM 12% | [9]; at 3.7 µM -2% | [9]; at 11.0 µM 15% | [9]; at 33.0 µM 40% | [9]; at 100.0 µM 26% | [10]; [17] 33% | [10]; [18] 59% | [11]; at 1.2 µM -11% | [11]; at 3.7 µM 5% | [11]; [17] 45% | [11]; at 11.0 µM 11% | [11]; at 33.0 µM 60% | [11]; at 100.0 µM 42% | [12]; at 1.2 µM -53% | [12]; at 3.7 µM -47% | [12]; at 11.0 µM -47%
